{"source": "PubChem BioAssay (EPA / NIEHS)", "key": {"[1]": {"target": "Retinoic acid receptor RXR-alpha (Homo sapiens) (UniProt P19793)", "sequence (P19793 whole entry, looked up, the tested form may be a part)": "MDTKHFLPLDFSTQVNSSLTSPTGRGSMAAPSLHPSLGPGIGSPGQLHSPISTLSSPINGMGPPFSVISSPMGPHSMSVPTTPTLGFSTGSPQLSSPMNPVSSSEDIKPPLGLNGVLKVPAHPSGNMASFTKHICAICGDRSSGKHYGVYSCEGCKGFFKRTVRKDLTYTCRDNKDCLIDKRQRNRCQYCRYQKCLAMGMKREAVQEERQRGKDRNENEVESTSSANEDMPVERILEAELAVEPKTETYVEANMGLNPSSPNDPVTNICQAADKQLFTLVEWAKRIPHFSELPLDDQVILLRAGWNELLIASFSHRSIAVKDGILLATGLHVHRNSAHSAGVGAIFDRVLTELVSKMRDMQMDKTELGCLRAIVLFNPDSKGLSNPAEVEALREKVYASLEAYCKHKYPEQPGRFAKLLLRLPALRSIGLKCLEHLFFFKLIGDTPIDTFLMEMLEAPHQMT", "assay": "ATG_RXRa_TRANS: Attagene TRANS-FACTORIAL HepG2 Assay for human Retinoid X Receptor alpha (RXRa) (AID 2283012)", "outline": "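Measures exogenous chimeric NR-GAL4 activity in transfected HepG2 liver cells after 24 h of dosing. Induced reporter mRNA was detected by RT-PCR with capillary electrophoresis, and gain of signal was analysed against DMSO.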"}, "[2]": {"target": "human Retinoid X Receptor beta (RXRb), RXRB (gene 6257) (UniProt P28702)", "sequence (P28702 whole entry, looked up, the tested form may be a part)": "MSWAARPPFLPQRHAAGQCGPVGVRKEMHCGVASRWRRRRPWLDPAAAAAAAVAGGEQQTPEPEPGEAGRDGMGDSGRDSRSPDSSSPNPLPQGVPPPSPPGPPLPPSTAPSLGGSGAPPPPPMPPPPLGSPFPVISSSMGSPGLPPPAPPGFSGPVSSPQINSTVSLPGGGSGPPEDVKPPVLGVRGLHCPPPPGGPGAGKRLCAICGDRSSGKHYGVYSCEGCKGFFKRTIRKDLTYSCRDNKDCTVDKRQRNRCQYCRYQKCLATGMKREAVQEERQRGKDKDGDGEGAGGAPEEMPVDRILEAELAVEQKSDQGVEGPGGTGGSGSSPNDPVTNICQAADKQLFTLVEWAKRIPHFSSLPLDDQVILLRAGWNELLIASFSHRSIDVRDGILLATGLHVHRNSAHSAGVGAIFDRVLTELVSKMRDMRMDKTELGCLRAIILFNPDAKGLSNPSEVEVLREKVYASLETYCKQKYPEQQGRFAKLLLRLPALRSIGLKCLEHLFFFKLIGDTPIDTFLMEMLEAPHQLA", "assay": "ATG_RXRb_TRANS: Attagene TRANS-FACTORIAL HepG2 Assay for human Retinoid X Receptor beta (RXRb) (AID 2283013)", "outline": "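Chimeric receptor-Gal4 activity was assessed in transiently transfected human HepG2 cells after 24 h exposure. Transcripts from GAL4-UAS reporters were quantified by fluorescent RT-PCR and capillary electrophoresis, with DMSO as negative control and baseline.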"}, "[3]": {"target": "human Thyroid Receptor alpha (THRa1), THRA (gene 7067) (UniProt P10827)", "sequence (P10827 whole entry, looked up, the tested form may be a part)": "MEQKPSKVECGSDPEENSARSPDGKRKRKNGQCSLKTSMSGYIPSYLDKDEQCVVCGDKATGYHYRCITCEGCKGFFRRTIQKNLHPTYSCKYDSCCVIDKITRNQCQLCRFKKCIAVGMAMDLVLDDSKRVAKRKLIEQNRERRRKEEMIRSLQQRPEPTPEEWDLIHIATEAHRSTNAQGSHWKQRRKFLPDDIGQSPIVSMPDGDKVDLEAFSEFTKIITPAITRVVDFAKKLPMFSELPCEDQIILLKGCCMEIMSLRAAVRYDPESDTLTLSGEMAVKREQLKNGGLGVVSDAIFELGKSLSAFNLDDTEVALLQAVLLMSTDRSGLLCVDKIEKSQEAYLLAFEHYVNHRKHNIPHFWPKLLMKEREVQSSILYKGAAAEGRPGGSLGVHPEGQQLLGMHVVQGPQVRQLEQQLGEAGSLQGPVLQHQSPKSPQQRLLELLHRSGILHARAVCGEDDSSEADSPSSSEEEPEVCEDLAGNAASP", "assay": "ATG_THRa1_TRANS: Attagene TRANS-FACTORIAL HepG2 Assay for human Thyroid Receptor alpha (THRa1) (AID 2283014)", "outline": "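HepG2 cells transiently transfected with multiplexed GAL4-UAS reporter units for exogenous chimeric THRa1-Gal4; reporter mRNA measured 24 h after dosing by RT-PCR, 6-FAM labelling, HpaI digestion and capillary electrophoresis. Gain-of-signal fitted versus DMSO baseline.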"}}, "note": "Records with an inconclusive call do not appear. Activity calls are given as the source filed them. Rule for the calls: active = hit-call score of the fitted dose curve at least 0.9, where 1 is the maximum; inconclusive = response in the unintended direction; inactive = score below 0.9."}
{"compound": "CC(CCO)CCc1ccccc1", "note": "(configuration not stated)", "values": [{"measurement": "outcome", "setting": "[1]", "result": "inactive"}, {"measurement": "outcome", "setting": "[2]", "result": "inactive"}, {"measurement": "outcome", "setting": "[3]", "result": "inactive"}]}
{"compound": "CC(C)[C@H]1CC[C@@H](C)CC1=O", "values": [{"measurement": "outcome", "setting": "[1]", "result": "inactive"}, {"measurement": "outcome", "setting": "[2]", "result": "inactive"}]}
{"compound": "O=C(O)Cc1cccc2ccccc12", "values": [{"measurement": "outcome", "setting": "[1]", "result": "inactive"}, {"measurement": "outcome", "setting": "[2]", "result": "inactive"}]}
{"compound": "Cc1ncc([N+](=O)[O-])n1C", "values": [{"measurement": "outcome", "setting": "[1]", "result": "inactive"}, {"measurement": "AC50", "setting": "[2]", "result": "100 µM (active)"}]}
{"compound": "CC(C)=CCC/C(C)=C/COC=O", "values": [{"measurement": "outcome", "setting": "[1]", "result": "inactive"}, {"measurement": "outcome", "setting": "[2]", "result": "inactive"}, {"measurement": "outcome", "setting": "[3]", "result": "inactive"}]}
{"compound": "CC(C)=CCC[C@](C)(O)[C@@H]1CC=C(C)CC1", "values": [{"measurement": "outcome", "setting": "[1]", "result": "inactive"}, {"measurement": "outcome", "setting": "[2]", "result": "inactive"}]}
{"compound": "Clc1ccc(Cl)c(Cl)c1Cl", "values": [{"measurement": "outcome", "setting": "[1]", "result": "inactive"}, {"measurement": "AC50", "setting": "[2]", "result": "63.4 µM (active)"}, {"measurement": "outcome", "setting": "[3]", "result": "inactive"}]}
{"compound": "CC1(C)CCC(C)(C)c2cc(C(=O)Nc3ccc(C(=O)O)cc3)ccc21", "values": [{"measurement": "outcome", "setting": "[1]", "result": "inactive"}, {"measurement": "outcome", "setting": "[2]", "result": "inactive"}]}
{"compound": "COc1cc(C)cc(O)c1", "values": [{"measurement": "outcome", "setting": "[1]", "result": "inactive"}, {"measurement": "outcome", "setting": "[2]", "result": "inactive"}, {"measurement": "outcome", "setting": "[3]", "result": "inactive"}]}
{"compound": "C[C@H]1C[C@H]2[C@@H]3CCC4=CC(=O)C=C[C@]4(C)[C@@]3(F)[C@@H](O)C[C@]2(C)[C@@]1(O)C(=O)COP(=O)(O)O", "values": [{"measurement": "outcome", "setting": "[1]", "result": "inactive"}, {"measurement": "outcome", "setting": "[2]", "result": "inactive"}]}
{"compound": "CCC(=O)OCCC(C)CCC=C(C)C", "note": "(configuration not stated)", "values": [{"measurement": "outcome", "setting": "[1]", "result": "inactive"}, {"measurement": "outcome", "setting": "[2]", "result": "inactive"}]}
{"compound": "COCCCOc1ccnc(CS(=O)c2nc3ccccc3[nH]2)c1C", "note": "(configuration not stated)", "values": [{"measurement": "outcome", "setting": "[1]", "result": "inactive"}, {"measurement": "outcome", "setting": "[2]", "result": "inactive"}, {"measurement": "AC50", "setting": "[3]", "result": "100 µM (active)"}]}
{"compound": "CC(CC(C)(C)C)CC(C)(C)CC(C)(C)C", "note": "(configuration not stated)", "values": [{"measurement": "outcome", "setting": "[1]", "result": "inactive"}, {"measurement": "outcome", "setting": "[2]", "result": "inactive"}, {"measurement": "outcome", "setting": "[3]", "result": "inactive"}]}
{"compound": "O=S(=O)(O)c1cccc2c(S(=O)(=O)O)cccc12", "values": [{"measurement": "outcome", "setting": "[1]", "result": "inactive"}, {"measurement": "outcome", "setting": "[2]", "result": "inactive"}]}
{"compound": "CN(C)CCCN", "values": [{"measurement": "outcome", "setting": "[1]", "result": "inactive"}, {"measurement": "outcome", "setting": "[2]", "result": "inactive"}, {"measurement": "outcome", "setting": "[3]", "result": "inactive"}]}
{"compound": "CCCc1ccccc1O", "values": [{"measurement": "outcome", "setting": "[1]", "result": "inactive"}, {"measurement": "AC50", "setting": "[2]", "result": "65.7 µM (active)"}, {"measurement": "outcome", "setting": "[3]", "result": "inactive"}]}
{"compound": "CCCCCCCCCCN", "values": [{"measurement": "outcome", "setting": "[1]", "result": "inactive"}, {"measurement": "outcome", "setting": "[2]", "result": "inactive"}]}
{"compound": "[Ca+2]", "values": [{"measurement": "outcome", "setting": "[1]", "result": "inactive"}, {"measurement": "outcome", "setting": "[2]", "result": "inactive"}]}
{"compound": "Nc1nc2ccc([N+](=O)[O-])cc2s1", "values": [{"measurement": "outcome", "setting": "[1]", "result": "inactive"}, {"measurement": "outcome", "setting": "[2]", "result": "inactive"}, {"measurement": "outcome", "setting": "[3]", "result": "inactive"}]}
